# Reference: paper PMC8384837, “Expanding the binding specificity for RNA recognition by a PUF domain”
# Legend:
# Experiment in all cases: yeast three-hybrid, YBZ-1, SC-Leu-His + 0.5 mM 3-AT, 4 days
# Conditions in all cases: tags: N-Gal4 AD-HA kept; label: inside an RPR1-promoter hybrid RNA with tandem MS2 sites; ssRNA
# [1] = biological target: PUM1 PUF domain R1-RGC (Homo sapiens, UniProt Q14671 828-1176, S863R;R864G;Q867C)
# Outline: (§1)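 Matching RNA elements and Pumilio-1 PUF domain libraries, randomized at the three base-contacting residues of every repeat, were co-expressed from a centromeric plasmid in strain YBZ-1 (LexA–MS2 coat fusion, HIS3 reporter). The repeat regions were PCR-amplified and Illumina-sequenced from cells grown four days on SC-Leu (input) or SC-Leu-His + 0.5 mM 3-AT (selection). The interaction score is the log change in variant frequency from input to selection. It is computed in log2, with a pseudocount of 1 for absent variants.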
# [2] = biological target: PUM1 PUF domain R3-IFS (Homo sapiens, UniProt Q14671 828-1176, C935I;R936F;Q939S)
# Outline: as §1
# [3] = biological target: PUM1 PUF domain R3-QRS (Homo sapiens, UniProt Q14671 828-1176, C935Q;Q939S)
# Chain of PUM1 PUF domain R3-QRS (Q14671 828-1176 C935Q/Q939S): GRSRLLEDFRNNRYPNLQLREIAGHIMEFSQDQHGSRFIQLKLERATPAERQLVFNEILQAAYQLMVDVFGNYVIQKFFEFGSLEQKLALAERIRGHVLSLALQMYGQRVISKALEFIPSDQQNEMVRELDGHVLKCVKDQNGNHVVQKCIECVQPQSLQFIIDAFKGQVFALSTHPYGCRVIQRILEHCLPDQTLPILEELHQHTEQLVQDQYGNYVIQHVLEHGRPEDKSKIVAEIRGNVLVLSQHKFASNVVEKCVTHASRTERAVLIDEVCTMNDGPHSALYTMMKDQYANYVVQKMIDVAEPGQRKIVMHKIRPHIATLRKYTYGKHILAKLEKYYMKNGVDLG
# Outline: as §1
# [4] = biological target: PUM1 PUF domain R8-RWP (Homo sapiens, UniProt Q14671 828-1176, N1122R;Y1123W;Q1126P)
# Outline: as §1
# [5] = biological target: PUM1 PUF domain R3-ART (Homo sapiens, UniProt Q14671 828-1176, C935A;Q939T)
# Outline: as §1
# [6] = biological target: PUM1 PUF domain R5-EFW (Homo sapiens, UniProt Q14671 828-1176, C1007E;R1008F;Q1011W)
# Outline: as §1
# [7] = biological target: PUM1 PUF domain R8-PYL (Homo sapiens, UniProt Q14671 828-1176, N1122P;Q1126L)
# Outline: as §1
# [8] = biological target: PUM1 PUF domain R8-RYN (Homo sapiens, UniProt Q14671 828-1176, N1122R;Q1126N)
# Outline: as §1
# [9] = biological target: PUM1 PUF domain R8-LFG (Homo sapiens, UniProt Q14671 828-1176, N1122L;Y1123F;Q1126G)
# Chain of PUM1 PUF domain R8-LFG (Q14671 828-1176 N1122L/Y1123F/Q1126G): as the sequence (Q14671 828-1176 C935Q/Q939S) above, with Q108C, S112Q, N295L, Y296F, Q299G counted along it
# Outline: as §1
# [10] = biological target: PUM1 PUF domain R5-VYF (Homo sapiens, UniProt Q14671 828-1176, C1007V;R1008Y;Q1011F)
# Chain of PUM1 PUF domain R5-VYF (Q14671 828-1176 C1007V/R1008Y/Q1011F): as the sequence (Q14671 828-1176 C935Q/Q939S) above, with Q108C, S112Q, C180V, R181Y, Q184F counted along it
# Outline: as §1
# [11] = biological target: PUM1 PUF domain R4-GPN (Homo sapiens, UniProt Q14671 828-1176, N971G;H972P;Q975N)
# Chain of PUM1 PUF domain R4-GPN (Q14671 828-1176 N971G/H972P/Q975N): as the sequence (Q14671 828-1176 C935Q/Q939S) above, with Q108C, S112Q, N144G, H145P, Q148N counted along it
# Outline: as §1
# [12] = biological target: PUM1 PUF domain R4-WFG (Homo sapiens, UniProt Q14671 828-1176, N971W;H972F;Q975G)
# Chain of PUM1 PUF domain R4-WFG (Q14671 828-1176 N971W/H972F/Q975G): as the sequence (Q14671 828-1176 C935Q/Q939S) above, with Q108C, S112Q, N144W, H145F, Q148G counted along it
# Outline: as §1
# [13] = biological target: PUM1 PUF domain R3-RAG (Homo sapiens, UniProt Q14671 828-1176, C935R;R936A;Q939G)
# Chain of PUM1 PUF domain R3-RAG (Q14671 828-1176 C935R/R936A/Q939G): as the sequence (Q14671 828-1176 C935Q/Q939S) above, with Q108R, R109A, S112G counted along it
# Outline: as §1
# [14] = biological target: PUM1 PUF domain R5-RAV (Homo sapiens, UniProt Q14671 828-1176, C1007R;R1008A;Q1011V)
# Outline: as §1
# [15] = biological target: PUM1 PUF domain R5-KQC (Homo sapiens, UniProt Q14671 828-1176, C1007K;R1008Q;Q1011C)
# Chain of PUM1 PUF domain R5-KQC (Q14671 828-1176 C1007K/R1008Q/Q1011C): as the sequence (Q14671 828-1176 C935Q/Q939S) above, with Q108C, S112Q, C180K, R181Q, Q184C counted along it
# Outline: as §1
# [16] = biological target: PUM1 PUF domain R7-RGW (Homo sapiens, UniProt Q14671 828-1176, S1079R;N1080G;E1083W)
# Outline: as §1
# [17] = biological target: PUM1 PUF domain R5-NIL (Homo sapiens, UniProt Q14671 828-1176, C1007N;R1008I;Q1011L)
# Outline: as §1
# [18] = biological target: PUM1 PUF domain R4-GSQ (Homo sapiens, UniProt Q14671 828-1176, N971G;H972S)
# Outline: as §1
# [19] = biological target: PUM1 PUF domain R4-VFP (Homo sapiens, UniProt Q14671 828-1176, N971V;H972F;Q975P)
# Chain of PUM1 PUF domain R4-VFP (Q14671 828-1176 N971V/H972F/Q975P): as the sequence (Q14671 828-1176 C935Q/Q939S) above, with Q108C, S112Q, N144V, H145F, Q148P counted along it
# Outline: as §1
# [20] = biological target: PUM1 PUF domain R2-RRC (Homo sapiens, UniProt Q14671 828-1176, N899R;Y900R;Q903C)
# Chain of PUM1 PUF domain R2-RRC (Q14671 828-1176 N899R/Y900R/Q903C): as the sequence (Q14671 828-1176 C935Q/Q939S) above, with N72R, Y73R, Q76C, Q108C, S112Q counted along it
# Outline: as §1
# Chain of PUM1 PUF domain R1-RGC (Q14671 828-1176 S863R/R864G/Q867C): as the sequence (Q14671 828-1176 C935Q/Q939S) above, with S36R, R37G, Q40C, Q108C, S112Q counted along it
sequence,measurement,setting,value
GGCUAGAACUAGUGGAUCCCCCGGCGCCCGGCGGCUCGAGCCCGGGUAAGUGUAAAUGGUCUGCAUGCCGCCGGGCGCCAUGCCUGCAGGUCGACUCUAGAAAACAUG,binding signal,[1],1.27 log2 enrichment (interaction score)
GGCUAGAACUAGUGGAUCCCCCGGCGCCCGGCGGCUCGAGCCCGGGUAAGUGUAAGUAGUCUGCAUGCCGCCGGGCGCCAUGCCUGCAGGUCGACUCUAGAAAACAUG,binding signal,[2],5.56 log2 enrichment (interaction score)
same,binding signal,[3],2.75 log2 enrichment (interaction score)
GGCUAGAACUAGUGGAUCCCCCGGCGCCCGGCGGCUCGAGCCCGGGUAAGUGUAAAUCGUCUGCAUGCCGCCGGGCGCCAUGCCUGCAGGUCGACUCUAGAAAACAUG,binding signal,[1],3.36 log2 enrichment (interaction score)
GGCUAGAACUAGUGGAUCCCCCGGCGCCCGGCGGCUCGAGCCCGGGUAAGUGUAAAUAGUCUGCAUGCCGCCGGGCGCCAUGCCUGCAGGUCGACUCUAGAAAACAUG,binding signal,[4],3.02 log2 enrichment (interaction score)
same,binding signal,[5],3.43 log2 enrichment (interaction score)
same,binding signal,[6],4.47 log2 enrichment (interaction score)
same,binding signal,[7],2.9 log2 enrichment (interaction score)
same,binding signal,[8],5.13 log2 enrichment (interaction score)
same,binding signal,[9],1.28 log2 enrichment (interaction score)
same,binding signal,[10],2.44 log2 enrichment (interaction score)
same,binding signal,[11],3.62 log2 enrichment (interaction score)
same,binding signal,[12],1.81 log2 enrichment (interaction score)
GGCUAGAACUAGUGGAUCCCCCGGCGCCCGGCGGCUCGAGCCCGGGUAAGUGUGAAUAGUCUGCAUGCCGCCGGGCGCCAUGCCUGCAGGUCGACUCUAGAAAACAUG,binding signal,[6],4.12 log2 enrichment (interaction score)
GGCUAGAACUAGUGGAUCCCCCGGCGCCCGGCGGCUCGAGCCCGGGUAAGUGUAAUUAGUCUGCAUGCCGCCGGGCGCCAUGCCUGCAGGUCGACUCUAGAAAACAUG,binding signal,[5],0.34 log2 enrichment (interaction score)
same,binding signal,[13],3.75 log2 enrichment (interaction score)
same,binding signal,[3],2.68 log2 enrichment (interaction score)
GGCUAGAACUAGUGGAUCCCCCGGCGCCCGGCGGCUCGAGCCCGGGUAAGUGUCAAUAGUCUGCAUGCCGCCGGGCGCCAUGCCUGCAGGUCGACUCUAGAAAACAUG,binding signal,[14],2.94 log2 enrichment (interaction score)
same,binding signal,[15],3.25 log2 enrichment (interaction score)
GGCUAGAACUAGUGGAUCCCCCGGCGCCCGGCGGCUCGAGCCCGGGUAAGUUUAAAUAGUCUGCAUGCCGCCGGGCGCCAUGCCUGCAGGUCGACUCUAGAAAACAUG,binding signal,[16],3.68 log2 enrichment (interaction score)
GGCUAGAACUAGUGGAUCCCCCGGCGCCCGGCGGCUCGAGCCCGGGUAAGUGUUAAUAGUCUGCAUGCCGCCGGGCGCCAUGCCUGCAGGUCGACUCUAGAAAACAUG,binding signal,[17],3.18 log2 enrichment (interaction score)
GGCUAGAACUAGUGGAUCCCCCGGCGCCCGGCGGCUCGAGCCCGGGUAAGUGUACAUAGUCUGCAUGCCGCCGGGCGCCAUGCCUGCAGGUCGACUCUAGAAAACAUG,binding signal,[18],3.24 log2 enrichment (interaction score)
GGCUAGAACUAGUGGAUCCCCCGGCGCCCGGCGGCUCGAGCCCGGGUAAGUGUAAAUUGUCUGCAUGCCGCCGGGCGCCAUGCCUGCAGGUCGACUCUAGAAAACAUG,binding signal,[1],2.07 log2 enrichment (interaction score)
GGCUAGAACUAGUGGAUCCCCCGGCGCCCGGCGGCUCGAGCCCGGGUAAGUGUAUAUAGUCUGCAUGCCGCCGGGCGCCAUGCCUGCAGGUCGACUCUAGAAAACAUG,binding signal,[18],0.64 log2 enrichment (interaction score)
same,binding signal,[19],3.78 log2 enrichment (interaction score)
same,binding signal,[12],2.4 log2 enrichment (interaction score)
GGCUAGAACUAGUGGAUCCCCCGGCGCCCGGCGGCUCGAGCCCGGGUAAGCGUAAAUAGUCUGCAUGCCGCCGGGCGCCAUGCCUGCAGGUCGACUCUAGAAAACAUG,binding signal,[4],5 log2 enrichment (interaction score)
same,binding signal,[7],3.48 log2 enrichment (interaction score)
same,binding signal,[8],6.46 log2 enrichment (interaction score)
same,binding signal,[9],2.38 log2 enrichment (interaction score)
GGCUAGAACUAGUGGAUCCCCCGGCGCCCGGCGGCUCGAGCCCGGGUAAGUGUAAAGAGUCUGCAUGCCGCCGGGCGCCAUGCCUGCAGGUCGACUCUAGAAAACAUG,binding signal,[20],2.42 log2 enrichment (interaction score)
